# In the emibetuzumab library of Makowski et al. (2022):
# Some of the results follow. The true hit rate is not given.
# B1: VH:VL chains; a variant is named by its letters at X, in order (parent)
# chain 1: QVQLVQSGAEVKKPGASVKVSCKASGYTFTDYXMHWVRQAPGQGLEWMGXVNPNXXXTTYNQKFEGRVTMTTDTSTSTAYMELRSLRSDDTAVYYCARXNXLDXWGQGTTVTVSS
# chain 2: DIQMTQSPSSLSASVGDRVTITCSVSSSVSSIYLHWYQQKPGKAPKLLIYSTSNLASGVPSRFSGSGSGTDFTLTISSLQPEDFATYYCQVYSGYPLTFGGGTKVEIK
# Variants of: B1
# Experiment: yeast display scFab, FACS + sequencing
# Conditions: with MET
# Procedure, shortened: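 Heavy-chain CDR mutant scFab yeast surface library, enriched by two magnetic rounds on HGFR-Fc-coated Protein A beads and then by FACS. Cells were labelled with 1 nM HGFR-Fc in PBSB with 1% milk and anti-Myc for 3 h at room temperature, and the top 50% antigen-positive cells were gated. Round-3 sorted and input populations were deep sequenced in two replicates. Antigen binding call: positive if a sequence occurred in both antigen-positive samples, negative if it occurred only in input.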
row,Variant,antigen binding call
1,STTGSASF,no binding
2,FKGRGSSS,binds
3,FKGRDSGS,no binding
4,FKGRGSLS,binds
5,VGATSVSF,no binding
6,YARADDGS,no binding
7,VEAGDAGS,no binding
8,DAEKGAWA,no binding
9,YRTRDDVY,no binding
10,VRTEDAWV,no binding
11,YRTRDALV,binds
12,ARGRDAWV,no binding
13,YRGRDALV,binds
14,DRGRDDVV,no binding
15,FRTRDFLV,no binding
16,YRTRDDVV,binds
17,FRGRDDLV,no binding
18,YRGRDYGV,no binding
19,YRTRDAWV,binds
20,YARADDGD,no binding
21,YAAETDVF,no binding
22,VKEKGDGS,no binding
23,VKGTGFLD,no binding

row,Variant,antigen binding call
1,YRAKGALA,binds
2,YRAKGSLA,binds
3,ATGANAAV,no binding
4,AGGRSFVF,no binding
5,YEGRNVGV,no binding
6,VAGTGDLA,no binding
7,DEGGTDWD,no binding
8,YRAKGVGA,binds
9,YRAKGYGA,no binding
10,YRAKGAGA,binds
11,SARGGYWY,no binding
12,YRRRGAAY,binds
13,YRKGGDLY,no binding
14,YRRKGAAY,binds
15,DARGGAVY,no binding
16,YRRGGAAY,binds
17,YRKGGAAY,binds
18,SRKEGAAY,no binding
19,STGRADWA,no binding
20,SEARSALV,no binding
21,DEGGTSGV,no binding
22,FKKGDAVS,no binding
23,FKKGSYVF,no binding

row,Variant,antigen binding call
1,FKKGSAVV,binds
2,FKKGSAAV,binds
3,DKEGGAAV,no binding
4,VAGGDDVF,no binding
5,DEGKAAGS,no binding
6,YRRRGASA,binds
7,YRRRGVSA,binds
8,VTGRAALA,no binding
9,SERRDVLY,no binding
10,DRAGDDWA,no binding
11,VTETGSLV,no binding
12,DAKRDSAS,no binding
13,YRGRDSAS,binds
14,SAKRDSAS,no binding
15,YRGGDSAS,binds
16,VTGGDSAS,no binding
17,DRGRDDGS,no binding
18,YRTRDSAS,binds
19,FRGRDFVS,no binding
20,YRGRDSVS,binds
21,YRGGDDSS,no binding
22,VEAGDDSA,no binding
23,SEARSDVY,no binding

row,Variant,antigen binding call
1,YTEGDFAV,no binding
2,VGRGNVGV,no binding
3,YRGEGSAS,binds
4,DATGGDVD,no binding
5,SKKRGAAA,binds
6,SKERGDWY,no binding
7,SKERGDAA,no binding
8,SKKRGASA,binds
9,SEGRGAAA,no binding
10,SKKRGAWY,binds
11,SKKRGAWA,binds
12,SKTKSSSA,no binding
13,SKGASAWA,no binding
14,SEKGGSSA,no binding
15,SKKTGDLY,no binding
16,SKGEGDWA,no binding
17,VEKEGDGS,no binding
18,YAAKNDGA,no binding
19,YEGGADVV,no binding
20,YRRGGSGY,binds
21,YRRGGAGY,binds
22,VAGTGDLY,no binding
23,VRERSSVD,no binding

row,Variant,antigen binding call
1,VRTRAAVD,binds
2,VTTRASGD,no binding
3,VTTRAAVS,no binding
4,VRAGADVD,no binding
5,VRTRASVD,binds
6,YTAGSDGV,no binding
7,YKGRGYGA,binds
8,VKGRGYGA,binds
9,VKGEGYGA,no binding
10,VAGAGYGA,no binding
11,VRAKGAGY,binds
12,VRRGDDVY,no binding
13,VRKKGYVY,no binding
14,VKAKDAGY,no binding
15,VRRGDVGV,no binding
16,VRRGDAGY,binds
17,VEGGGSSV,no binding
18,DREEGDWA,no binding
19,VRGKAAVS,no binding
20,VEGGGAAS,no binding
21,VRGRDAVS,binds
22,VRGGDAAS,binds
23,VRGGDDGS,no binding

row,Variant,antigen binding call
1,VRGGDAVS,binds
2,VRGGDAVY chain 1 G44D,no binding
3,VRGGDAVA,binds
4,VAGGDAAA,no binding
5,DRGGDAVA,no binding
6,VRGRDDSA,no binding
7,VAGGDAVA,no binding
8,DTGTGDWV,no binding
9,SEEEGDAV,no binding
10,VKGAGDLA,no binding
11,VRRTDFVA,no binding
12,VGGTDFVA,binds
13,VGGTSDVA,no binding
14,VGGGADGA,no binding
15,VRRRSSLA,binds
16,VKRRSVGA,no binding
17,VKRATVLA,no binding
18,VKRRSSLA,binds
